Results as given in PubChem BioAssay AID1985 (Southern Research Specialized Biocontainment Screening …, 2009).
Out of some 2,300 compounds screened, about 1,000 (43%) were called active. No rule for the calls is given here. So high a share suggests a set chosen from earlier hits. Some of the results follow. A call without a number means that no potency is given here. Potency and affinity values are given separately.

Assay: PhoP regulon inhibitor project modified counter assay, GFP fluorescence readout, dose response (AID 1985)
Settings: S. Typhi, 4 h; series mostly up to 150 µM

Structure (SMILES)	outcome
Cc1cnc(NC(=O)CN2C(=O)C3CC=CCC3C2=O)s1 (centres undefined)	inactive
Cc1cc(NS(=O)(=O)c2ccc(Nc3nc(-c4sc(NC(=O)c5ccccc5)nc4C)cs3)cc2)no1	inactive
CCc1nnc(NS(=O)(=O)c2ccc(NC(=S)NC(=O)/C=C/c3ccc(C(C)C)cc3)cc2)s1	inactive
Cc1cc(NS(=O)(=O)c2ccc(NC(=O)C(C)Oc3ccc4c(C)cc(=O)oc4c3)cc2)no1 (centres undefined)	inactive
COc1nccnc1NS(=O)(=O)c1ccc(NC(=S)NC(=O)c2cccnc2)cc1	inactive
CC(C)n1cnnc1SCC(=O)Nc1ccc(Br)cc1F	inactive
COC(=O)c1ccc(C)c(NC(=O)CN2C(=O)c3ccccc3S2(=O)=O)c1	inactive
CS(=O)(=O)c1cnc2c(-c3ccc(F)cc3)cnn2c1N	inactive
COc1ccc(NC(=O)N2CCc3ccccc32)cc1	inactive
O=C(CCl)NC1CCCc2ccccc21 (centres undefined)	inactive
Cc1ccc(NC(=O)C(=O)NCc2ccncc2)cc1	inactive
CCOc1ccccc1NC(=O)Nc1ccncc1	inactive
S=C(NCc1ccc(Cl)cc1)Nc1ccncc1	inactive
CCCCOc1ccc(-c2nnn(CC(=O)Nc3ncc(CC(=O)OCC)s3)n2)cc1	inactive
CCOc1ccc(N2C(=O)CN(O)C=C3N=c4ccccc4=C32)cc1	inactive
Cc1cccc(OCCSc2nnc(-c3ccoc3C)n2C)c1	inactive
O=C(NCCCN1CCOCC1)c1sc2cc(Cl)ccc2c1Cl	inactive
Cc1cccc(OCc2nnc(SCC(=O)N3CCCC3)n2C)c1	inactive
C[N+]1(CC2COC3(CCCCC3)O2)CCCCC1 (centres undefined)	inactive
CCN(CC)S(=O)(=O)c1ccc2c(c1)c(C(=O)O)cn2C	inactive
Cc1nnc(SCC(=O)N(C(C)C)C(C)C)[nH]c1=O	inactive
O=C1CCCN1c1ccc(CNS(=O)(=O)c2ccc(F)cc2)cc1	inactive
CCCCOc1ccc(C2=NNC(=O)CC2)cc1	inactive

Structure (SMILES)	outcome
O=C(O)c1cnn2c1NC(c1cccs1)CC2C(F)(F)F (centres undefined)	inactive
Cc1cc2ncn(/N=C/c3ccc([N+](=O)[O-])o3)c2cc1C	inactive
O=C(Nc1ccccc1)c1cccnc1N1CCOCC1	inactive
Cc1cccc(N2CCN(C(=O)C3CCN(c4nnc(-n5cccc5)s4)CC3)CC2C)c1 (centres undefined)	inactive
c1ccc2c(c1)nc(N1CCOCC1)c1c3ccccc3[nH]c21	inactive
COCCNC(=S)N=Nc1c(O)[nH]c2ccc([N+](=O)[O-])cc12	inactive
CC(=O)N1CSCC1C(=O)N1CCN(c2ccc(N3CCOCC3)nn2)CC1 (centres undefined)	inactive
Cc1nc2ccc(NC(=O)C(F)(F)F)cc2o1	inactive
CCn1nnnc1NCc1cccc(Cl)c1	inactive
O=C(NCCCn1ccnc1)c1cc2c(ccc3ccccc32)o1	inactive
O=C(/C=C/c1ccc(Cl)cc1)NCCCn1ccnc1	inactive
Cc1noc(C)c1S(=O)(=O)N1CCC(Cc2ccccc2)CC1	inactive
CC(C)(C)c1ccc(NC(=O)COc2ccc(-n3ccnc3)cc2)cc1	inactive
Cc1nn(-c2ccccc2)c(C)c1/C=N/n1c(-c2ccc(C(C)(C)C)cc2)n[nH]c1=S	inactive
CC1CCCC(NC(=O)COC(=O)CCSc2ccccc2)C1C (centres undefined)	inactive
O=C(Nc1ccccc1)C1=C(O)CC(c2ccc(Cl)cc2)N2CCN=C12 (centres undefined)	inactive
CNCCC=C1c2ccccc2CCc2ccccc21	inactive
CN(C)CCCN1c2ccccc2CCc2ccc(Cl)cc21	inactive
c1cc(N2CCCC2)ccc1C(c1nnnn1C1CCCCC1)N1CCOCC1 (centres undefined)	inactive
O=C(N/N=C/c1ccco1)c1cccc(NC(=O)c2cccc(Cl)c2)c1	inactive
O=C(Nc1ccc2c(c1)OCCO2)C(=S)NCc1ccccc1	inactive
Cc1ccccc1Cn1c(=O)n(CCCC(=O)NCc2ccco2)c(=O)c2ccccc21	inactive
Cc1cc(C)nc(SCC(=O)NCc2ccco2)n1	inactive

Structure (SMILES)	outcome
CC(C)CN1CCN(Cc2cnc(N3CCOCC3)s2)CC1CCO (centres undefined)	inactive
O=C(Nc1ccc(N2CCOCC2)c(Cl)c1)c1ccc(-n2cnnc2)cc1	inactive
COc1ccc2nc(NC(=O)Nc3ccccc3)sc2c1	inactive
CCOc1ccc(N2CC(C(=O)OCC(=O)NCc3ccccc3)CC2=O)cc1 (centres undefined)	inactive
COc1ccc2nc(Nc3ccccc3)sc2c1	inactive
CC(C)Oc1ccc(N2CC(C(=O)Nc3ccccc3F)CC2=O)cc1 (centres undefined)	inactive
O=[N+]([O-])c1ccc2oc(C3CCCCC3)nc2c1	inactive
Cc1ccc(C)c(NC(=O)CCC(=O)N/N=C/c2cc([N+](=O)[O-])ccc2O)c1	inactive
CC(=O)Cc1nsc(NC(=O)c2csc3c2CCCC3)n1	inactive
Oc1ccccc1-c1cc(C(F)(F)C(F)F)[nH]n1	inactive
O=C(O)c1ccc(N2C(=O)CC(N3C(=O)/C(=C/c4ccc(Cl)cc4)SC3=S)C2=O)cc1 (centres undefined)	inactive
CN1C(=O)/C(=C/c2cccc(Cl)c2)Sc2ccc(C(=O)N3CCCC3)cc21	inactive
CC1CCN(c2c(NCc3ccc(C(=O)N4CCN(C5CCCCC5)CC4)cc3)c(=O)c2=O)CC1	inactive
Cc1cccc(NC(=O)c2sc3nc(-c4ccccc4)cn3c2C)n1	inactive
Cc1cc[n+](CC(=O)c2ccc(NC(=O)c3ccccc3)cc2)cc1	inactive
COc1cccc(N2CCN(C(=S)NCc3ccco3)CC2)c1	inactive
COc1ccc(OC)c(-c2cc(C(=O)Nc3ccc(F)cc3F)no2)c1	inactive
N#Cc1nc(COc2ccc(Br)cc2)oc1NCCCn1ccnc1	inactive
Cc1cc(C)c2sc(N(CCCN(C)C)C(=O)COc3ccc(Cl)cc3)nc2c1	inactive
COc1ccc2nc(N(CCN(C)C)C(=O)/C=C/c3cccs3)sc2c1	inactive
Cc1cccc(CSCCNC(=O)COc2ccc(Cl)cc2)c1	inactive
CN(C)CCN(C(=O)C1=COCCO1)c1nc2ccc(Cl)cc2s1	inactive
COc1ccccc1C1CN(c2ccc(F)cc2F)N=C1c1cccs1 (centres undefined)	inactive

Structure (SMILES)	outcome
Cc1ccc(S(=O)(=O)N2CCOCC2)cc1NC(=O)CSc1nc(N)cc(=O)[nH]1	inactive
C=CCN1C(=O)C(O)(CC(=O)c2c(C)n[nH]c2C)c2cc(Br)ccc21 (centres undefined)	inactive
Cc1nc(N=Nc2ccc(O)cc2)n[nH]1	inactive
O=C(Cn1cc(/C=C\[N+](=O)[O-])c2ccccc21)Nc1ccccc1	inactive
Cc1cc(C)nc(/N=C(\N)Nc2ccc(SC(F)F)cc2)n1	inactive
CC(C)(C)n1nc2c(c1NC(=O)Cc1cccs1)CSC2	inactive
CC1(NC(=O)NCCCCCCNC(=O)NC2(C)CCS(=O)(=O)C2)CCS(=O)(=O)C1 (centres undefined)	inactive
O=C(Nc1ccc2[nH]c(=S)sc2c1)Nc1ccccc1F	inactive
Nc1ncnc2nc(SCC(=O)Nc3cccc(C(F)(F)F)c3)[nH]c12	inactive
Clc1ccc(Cn2cccc2C2=NCCO2)cc1	inactive
c1cnc2nc(-c3ccc4c(c3)OCO4)cn2c1	inactive
CN1CCN(c2nc(Nc3ccc(F)cc3)nc(Nc3ccc(F)cc3)n2)CC1	inactive
COc1ccc(S(=O)(=O)N[C@H](C(=O)N2CC[C@@]3(O)CCCC[C@H]3C2)c2ccccc2)cc1	inactive
CCN(CC)CCOC(=O)c1cc(Cl)c(N)cc1OC	inactive
O=C(/C=C/c1ccc(O)cc1)c1ccccc1	inactive
CCc1c(C)n([O-])c2c([n+]1=O)CCCCC2	inactive
COc1ccc(N(CC(=O)N2c3ccccc3CC2C)S(=O)(=O)c2c(C)noc2C)cc1 (centres undefined)	inactive
N#Cc1c(/N=C/c2cccs2)sc2c1CCCCC2	inactive
Cc1cc(C)cc(CSc2nnc(C)c(=O)[nH]2)c1	inactive
COc1cccc(CNC(=O)C2CCN(S(=O)(=O)c3ccc(C)cc3)CC2)c1	inactive
CC(=O)NC(c1ccc(Cl)cc1Cl)c1ccc2cccnc2c1O (centres undefined)	inactive
Cc1ccc(Cn2c(=N)c(C(=O)NCCN3CCOCC3)cc3c(=O)n4ccccc4nc32)cc1	inactive
COc1cc2[nH]c(=O)n(Cc3ccc(C(=O)N4CCC(N5CCCCC5)CC4)cc3)c(=O)c2cc1OC	inactive

Structure (SMILES)	outcome
O=C(c1cc2c(s1)-c1ccccc1OC2)N1CCc2ccccc2C1	inactive
CNC[C@@H](CC1CCCCC1)NC[C@H](CC(C)C)NCCc1cccc(C(F)(F)F)c1	inactive
CS(=O)(=O)N1CC(C(=O)NC2CC2)Oc2ccc(Cl)cc21 (centres undefined)	inactive
CCCSc1nc2cc(OC)c(OC)cc2c(=N)n1CCCN1CCOCC1	inactive
CC(C)(C)NC(=O)c1ccc2c3c(cccc13)CC2	inactive
O=C(CSc1nnnn1C1CCCCC1)N1CCCC1	inactive
COCCn1nnnc1C(c1cccc(OC)c1OC)N1CCN(C2CCCCC2)CC1 (centres undefined)	inactive
CC(C)OC(=O)c1cccc(C(=O)Oc2ccc(Br)cc2)n1	inactive
O/N=C/C1=C(Cl)c2ccccc2CC1	inactive
CCOc1ccc(Cl)cc1/C=N/O	inactive
CCOC(=O)Cn1c(=O)oc2cc(S(=O)(=O)NCC3CCCO3)ccc21 (centres undefined)	inactive
CCOC(=O)C(NC(C)=O)(OCc1ccc(F)cc1)C(F)(F)F (centres undefined)	inactive
Cc1nn(Cc2ccccc2Cl)c2sc(C(=O)Nc3ccccc3N3CCOCC3)cc12	inactive
O=C1SC(c2ccccc2)=C/C1=C\N1CCCCC1	inactive
CC(C)C(NS(=O)(=O)c1cccc2nsnc12)C(=O)N1CCn2c1nc1ccccc12 (centres undefined)	inactive
Nc1[nH]c(=O)ncc1F	inactive
O=C1c2cccnc2C(=O)N1c1ccccc1-c1ccccc1	inactive
Cc1ccc(-n2c(=O)c3sccc3n(CC(=O)NC3CCCCC3)c2=O)cc1	inactive
Cc1ccc2c(c1)c1c(n2CC(O)CN2CCC(C)CC2)CCCC1 (centres undefined)	inactive
C[N+]1(C)C2CCC1CC(OC(=O)c1ccccc1)C2 (centres undefined)	inactive
COCCNC(=O)c1cccc(OC2CCN(Cc3ccccc3C)CC2)c1	inactive
CCN(CC)C(=O)C1CCN(Cc2ccc(Br)cc2)CC1	inactive
